# Test results reported in the OligoGym collection.
# Biological target: COMMD8
# Assay: pooled miR-30 sensor sort-seq; sequence = guide strand
# Settings: shRNA
# Note: reference of the scale not given here.
row,Sequence,sensor-assay potency score (higher = more potent)
1,TTTCTCTTGACAGAGCCTGTTT,-0.392
2,TATTTCTCTTGACAGAGCCTGT,-1.04
3,AATTATTTTGTGAAGAAGCTGC,0.272
4,TTTACATCTAGATGCAGGCTTA,-0.242
5,TCAACTGCTGAAATATCTCTTC,-0.0513

# Biological target: COPE
# Assay: as above
# Settings: shRNA
row,Sequence,sensor-assay potency score (higher = more potent)
1,TTACGTCGAACAGCTCGTCTAC,-0.753
2,TTCTTTACGTCGAACAGCTCGT,-0.53
3,TCATCTCTCGGTCCAGCTCGGC,-1.47
4,TTGATAGCTTCACCCGCTGCGC,-1.31
5,ATTCTCTTCAGCTCCTTCCGGG,-0.00872
6,TTGATGAAGGGATGGGACCTGT,-0.268
7,TTGACCAGCGTCTCTGGGTAGC,-0.621
8,AACAGCTCGTCTACCTCCCCGG,-0.819
9,TCAGCTGGGACAGGTATCGGTT,-0.759
10,AAAGTCGTTCTCCTTGGCCTGG,-1.24
11,TTTACGTCGAACAGCTCGTCTA,-1.05
12,TTCTCTTCAGCTCCTTCCGGGC,-0.99

# Biological target: COPS6
# Assay: as above
# Settings: shRNA
row,Sequence,sensor-assay potency score (higher = more potent)
1,TCTGTCTTGAACTTGTCTGTGC,0.397
2,TCGTAGAGGACATTGAACTTGT,0.432
3,TTGTCTGTGCTGAGCACCGGGA,-0.77
4,AATCTGTCTTGAACTTGTCTGT,-0.335
5,TTGTCAATGATAATCTTCTCTT,-0.44
6,TTGTCGGTCGTAGAGGACATTG,-1.74
7,TTCCTTGTCAATGATAATCTTC,-0.166
8,TACTGCTGCATCCACCTCCATC,-1.31
9,TTAAACTGCTCCTCCTTGGTGT,0.63
10,TTGAACTTGTTCACAAACTGGT,0.64
11,TTGATCATAAAAATCTGTCTTG,0.185
12,TTCAACTTCAGAAAGAGGGGGC,0.785

# Biological target: COPS7A
# Assay: as above
# Settings: shRNA
row,Sequence,sensor-assay potency score (higher = more potent)
1,TTAGTGGAGGAAGATTCCGGGC,-0.887
2,TCTAACATTGGGCATGTCCAGC,-1.04
3,TGAACCTAGGATTATCAGCTGG,-0.856
4,TAATACAATCTATATACCCTTC,-0.206
5,TTATTCTTCTGAGCCTCTGTTA,-0.522
6,TTCTAGGATGAACATGTCCAGT,-1.29
7,TTCAGCTAAGTAGTCAGCGTAT,-0.555
8,TAGGAGCAGAAATTGCTCCTGG,-0.149
9,TTTACTTTAGCAGCCAGGGTGA,-0.299
10,TACACTTTACTTTAGCAGCCAG,-0.419
11,TAGTGTGACAGGATTCTAGGAT,0.596
